WNV protease inh – WNV NS2B-NS3 proteinase inhibition; AID 577; WNV NS2B-NS3 protease, fluorogenic substrate Ex360/Em465; stronger effect = lower value; P06935; 65,000 compounds, 0.18% hits; z-score (test concentration not listed); in the data active = z-score below about -3
CatS inh – blocks human cathepsin S protease activity | P25774 | recombinant cathepsin S, AMC dipeptide fluorescence, pooled mixtures | inhibition, %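 (tested at 5 µM per compound within 10-compound mixtures)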 | 62,000 compounds, 0.06% hits; in the data active = inhibition above about 32%, passing the limit was not always enough; inconclusive = no clear call, values can overlap the other calls
Target sequence (P25774 115-331 limits assumed): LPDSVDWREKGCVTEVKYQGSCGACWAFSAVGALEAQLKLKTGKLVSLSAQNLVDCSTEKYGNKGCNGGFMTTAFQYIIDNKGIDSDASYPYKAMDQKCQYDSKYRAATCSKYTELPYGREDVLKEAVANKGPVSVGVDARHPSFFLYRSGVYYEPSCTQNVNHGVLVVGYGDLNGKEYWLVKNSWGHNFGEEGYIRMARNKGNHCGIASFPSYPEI
HER2 expr 66K – lowers expression of human Her2 kinase; P04626; SKBR-3 HER2 protein level, AlphaScreen, 18-24 h; stronger effect = lower value; HER2 level % of control, % at 10 µM; 65,000 compounds, 0.69% hits;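 active = HER2 level under 5% of the carrier-only control; inconclusive = no clear call, values can overlap the other calls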;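 note: lower value means stronger loss of Her2 protein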
CatB block – blocks human cathepsin B protease activity; P07858; 63,000 compounds, 0.1% hits; purified cathepsin B, fluorogenic substrate, fluorescence; inhibition, %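 (tested at 10 µM)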; in the data active = inhibition above about 21%
CatL block – blocks human cathepsin L protease activity. P07711. inhibition, %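 (tested at 10 µM)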. 58,000 compounds, 0.17% hits. purified cathepsin L, fluorogenic substrate, fluorescence. AID 460; in the data active = inhibition above about 45%
Target sequence (P07711 114-288 limits assumed): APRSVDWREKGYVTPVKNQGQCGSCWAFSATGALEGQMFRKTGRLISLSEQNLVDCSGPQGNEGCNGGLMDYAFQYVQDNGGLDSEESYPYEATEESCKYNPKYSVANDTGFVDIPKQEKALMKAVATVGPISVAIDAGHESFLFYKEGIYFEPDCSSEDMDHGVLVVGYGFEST
Target sequence (P07711 292-333 limits assumed): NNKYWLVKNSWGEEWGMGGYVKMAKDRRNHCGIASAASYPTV
CatB mixtures – inhibitors of human cathepsin B in compound mixtures; Purified cathepsin B, AMC dipeptide fluorescence; AID 488; inhibition, %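 (ten-compound pools at 5 µM per compound and 50 µM total)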; P07858; 62,000 compounds, 0.06% hits; in the data active = inhibition above about 22%, passing the limit was not always enough; inconclusive = no clear call, values can overlap the other calls
Hits are given with their value; – = inactive; ? = inconclusive; · = not tested or not shown. Rows were chosen to be rich in hits. Some 1.1% of all compounds tested hit in one or more screens of this group.

SMILES	WNV protease inh	CatS inh	HER2 expr 66K	CatB block	CatL block	CatB mixtures
COc1ccc(CSc2nnnn2Cc2ccccc2)cc1OC	–	–	-0.9	–	·	–
COc1ccc(N=CC2=C(O)CCCC2=O)cc1	-4.23	–	–	–	·	–
CC(C)NC(=O)c1cccc(Cn2cc(Cl)cn2)c1	-3.6	–	–	–	–	–
Cc1cc(S(=O)(=O)N2CC(=O)N(CCc3ccccc3)C(=O)C2)ccc1F	–	–	–	–	–	–
Cc1cc(C#N)c(C)n1-c1cc(C(F)(F)F)ccc1N1CCOCC1	–	–	–	–	–	–
CCN(CC)CCNC(=O)c1cc2c(=O)n(C)c3ccccc3c2n1C	–	48	–	–	–	–
O=C(Nc1ccc(Nc2ccccc2)cc1)C1CC1	–	–	–	22	–	–
N#CC1=C2SCN(c3ccccc3)CN2C(=O)CC1c1cccs1 (stereo not drawn)	–	–	-20	–	–	–
CS(=O)(=O)N(CC(=O)NC1CC2CCC1C2)c1cccc(C(F)(F)F)c1 (stereo not drawn)	–	–	–	–	–	–
C=CCN1C(=O)C2C(C(=O)NCc3ccccc3)C3(C)C=CC2(O3)C1C(=O)NC(C)(C)C (stereo not drawn)	–	–	–	–	–	–
CC(=O)C(Sc1ncnc2c1nnn2-c1ccc(F)cc1)C(=O)N(C)C (stereo not drawn)	–	–	-10	–	–	–
CN1C(=O)N2CN(C3CCCCC3)CN3C(=O)N(C)C1C23 (stereo not drawn)	–	–	–	–	–	–
CC1(C)CC(=O)C(C=NCCCN2CCOCC2)=C(O)C1	–	–	–	–	–	–
COc1ccc2[nH]c(C(=O)O)c(CCNC(C)=O)c2c1	-4.12	–	–	–	–	–
COc1cccc(CCC(=O)O)c1OC	–	–	–	–	–	–
COc1ccc(CCNC(=O)CCn2c(=O)oc3ccccc32)cc1	–	–	–	–	–	–
CCCN(CCC)CCCNC(=O)c1cc2c(=O)n(C)c3ccccc3c2n1C	–	–	–	–	–	–
CCCS(=O)(=O)N1CCCC(C(=O)NCCN(Cc2ccccc2)C(C)C)C1 (stereo not drawn)	–	–	–	–	–	–
Cn1nnnc1Sc1nc(-c2cccnc2)nc2ccccc12	–	–	-13	–	–	–
COc1ccc(-c2cc(N)n(S(=O)(=O)c3c(F)c(F)c(F)c(F)c3F)n2)cc1OC	–	–	-13	–	–	–
CN1CCN(c2nc(-c3cccnc3)nc3ccccc23)CC1	–	·	–	·	·	·
CCn1c(O)c(C=NCCN2CCOCC2)sc1=S	-4.5	–	–	–	–	–
CCCSC1=N/C(=C\C=C\c2ccco2)C(=O)S1	–	–	-3.4	–	–	–
CCOC(=O)C(C(C)=O)c1c(Br)c(O)c(O)c2c(C(=O)c3ccc(C)cc3)coc12 (stereo not drawn)	–	–	-20.7	–	–	–
CC1(C)CC(=O)C2(CC3=C(CC(C)(C)CC3=O)O2)C(=O)C1	–	–	-33	–	–	–
SMILES	WNV protease inh	CatS inh	HER2 expr 66K	CatB block	CatL block	CatB mixtures
CCOC(=O)CSc1ncnc2c1nnn2-c1ccc(F)cc1	–	–	–	–	–	–
CCOC(=O)c1ccc(S(=O)(=O)N2CCN(CC(=O)NC(=O)NC3CCCCC3)CC2)cc1	–	–	–	–	–	–
COc1ccc(N(CC(=O)NCc2cccc(OC)c2)S(=O)(=O)c2c(C)noc2C)cc1	–	–	–	–	–	–
COc1cccc(CNC(=O)C2CCN(S(=O)(=O)c3ccc(F)cc3)CC2)c1	–	–	–	–	–	–
N#CC1=C2SCN(c3ccccc3)CN2C(=O)CC1c1c(Cl)cccc1Cl (stereo not drawn)	–	–	–	–	·	–
CCN(CC)CCCNC(=O)c1cc2c(=O)n(C)c3ccccc3c2n1C	–	?	–	–	–	–
CN1C(=O)N(CN2CCCCC2)C2C1N(C)C(=O)N2CN1CCCCC1 (stereo not drawn)	-12	–	–	–	–	–
CN(C)S(=O)(=O)c1ccc(N2CCOCC2)nc1	–	–	–	–	–	–
CCOC(=O)N1CCC(n2c(=S)[nH]c3cc(OCC)c(OCC)cc3c2=O)CC1	–	–	0.2	–	–	–
NCCCSC1=NCCCN1	–	–	–	–	–	–
CCCOc1ccc(C(=O)CCN2CCCCC2)cc1	–	–	-20	–	–	–
Cn1nnnc1SCC(=O)Nc1ccccc1Cl	–	–	–	–	–	–
CCCCOc1ccc(C2C3CN(C(=O)OCC)CC=C3C(C#N)=C(N)C2(C#N)C#N)cc1OC (stereo not drawn)	–	–	–	–	60	–
CC(C)(C)c1cc(C(c2cccnc2)N2CCN(CCO)CC2)cc(C(C)(C)C)c1O (stereo not drawn)	–	–	-15	–	–	–
O=C(Nc1ccccc1NC(=O)NC1CCCCC1)NC1CCCCC1	–	–	-15.3	–	–	–
Cc1nn(-c2cccc(Cl)c2)c2c1C(c1ccncc1)C(C#N)=C(N)O2 (stereo not drawn)	–	–	–	–	–	–
CC1(C)CC(=O)c2c(noc2-c2ccccc2)C1	–	–	–	–	–	–
Cc1ccc(-n2nc(C)c3c2OC(N)=C(C#N)C3c2ccc(F)cc2)cc1 (stereo not drawn)	–	–	-28.1	–	–	–
COc1ccc(CCNC(=O)C2CCN(S(=O)(=O)c3cc(OC)ccc3OC)CC2)cc1	–	–	–	–	46	–
COc1cccc(CNC(=O)C2CCN(S(=O)(=O)c3ccc4c(c3)CCC(=O)N4)CC2)c1	-3.3	–	–	–	·	–
O=C(c1ccco1)c1cn(CC(=O)N2CCCc3ccccc32)c2ccccc12	–	–	–	–	–	–
CCOC(=O)Cn1nnnc1C(CC)N(Cc1cccs1)Cc1cc2ccc(OC)cc2[nH]c1=O (stereo not drawn)	–	–	-9.3	–	–	–
CCOC(=O)c1c(C)n(C)c2ccc(OC)c(NC(=O)CN3CCCCC3)c12	-3.4	·	–	–	–	·
CC1=CC(C)(C)Nc2ccc(OC(=O)c3ccco3)cc21	–	–	-20	–	–	–
CC(=O)Nc1nc2ccccc2n1CCOc1ccccc1Cl	-5.59	–	–	–	–	–
SMILES	WNV protease inh	CatS inh	HER2 expr 66K	CatB block	CatL block	CatB mixtures
COc1ccc(-n2nnc3c(SCC(=O)Nc4ccc5c(c4)OCCO5)ncnc32)cc1	–	–	-7.2	–	–	–
COc1ccc(-n2nnc3c(SCC(=O)c4ccccc4)ncnc32)cc1	–	–	–	–	–	–
Cc1ccc(C)n1-c1ccc(N2CCOCC2)nc1	–	–	-18.8	–	–	–
O=C(OCCN1C(=O)c2ccccc2C1=O)c1cc(S(=O)(=O)N2CCOCC2)ccc1F	-3.1	–	–	–	–	–
CCC(c1nnnn1C1CCCCC1)N(Cc1ccco1)Cc1cc2ccc(OC)cc2[nH]c1=O (stereo not drawn)	–	–	–	–	–	–
Cc1cc(NC(=O)c2oc3ccccc3c2C)ccc1-n1cnnn1	-5.5	–	–	–	–	–
CCOC(=O)N1CC=C2C(C#N)=C(N)C(C#N)(C#N)[C@H](c3ccc(OCC)c(OCC)c3)[C@H]2C1	–	–	–	–	–	–

Screening data: PubChem, several laboratories
